Data from PubChem BioAssay AID1347131 (National Center for Advancing Translational Sciences (NCATS), 2019).
Screen size: about 410,000 compounds; about 2,000 (0.49%) were called active. Roughly 8% stayed inconclusive and do not appear here. Calls follow the shape of the full dose curve; tested in HEK293 reporter line. What follows is part of a selection rich in actives, with near analogues and random picks from the rest. Entries that show only a call come without a potency.

test: qHTS Assay for Foot and Mouth Disease Virus Antivirals: Primary Screen against the MLPCN compound library; details: FMDV antiviral cell-based qHTS; series mostly up to 57.9 µM; also: nearly all actives have a fitted effect of over 55% in size
Potency is read from the fitted curve at half-maximal effect.

Row | SMILES | Potency
1 | CC(C)c1ccc(NC(=O)c2cc(S(=O)(=O)N(C)C3CCCCC3)ccc2F)cc1 | inactive
2 | O=C(/C=C/c1cccs1)N1CCC2(CC1)Oc1ccc(Cl)cc1C(=O)C21CC(c2cccnc2)=NO1 (stereo not drawn) | inactive
3 | Cc1cc[n+](CC(=O)c2ccc(NC(=O)c3ccccc3)cc2)c2ccccc12 | inactive
4 | O=c1nc(N/N=C/C=C/c2ccccc2)cn[nH]1 | 14.1 µM (active)
5 | COc1ccc(C)cc1NC(=O)/C=C/c1ccc(OC)c(S(=O)(=O)N2CCOCC2)c1 | inactive
6 | COc1cccc(-c2cn3nc4c(nc3n2)CCCC4)c1 | 10 µM (active)
7 | Cc1oc(-c2ccc(Cl)cc2)nc1CN1CCCC(C(=O)NCc2cccnc2)C1 (stereo not drawn) | inactive
8 | O=S(=O)(c1cccs1)N1CCN(CCc2ccccc2)CC1 | inactive
9 | NC(=O)c1ccc(N2CCN(c3ccc(O)cc3)CC2)c([N+](=O)[O-])c1 | inactive
10 | COc1ccc(/C=C/C(=O)Nc2ccccc2)cc1S(=O)(=O)N1CCOCC1 | 12.6 µM (active)
11 | CSCCC(c1nnnn1C1CCCCC1)N1CCC(n2c(=O)[nH]c3ccccc32)CC1 (stereo not drawn) | inactive
12 | c1ccc2sc(NN=C3CCCCCC3)nc2c1 | 15.8 µM (active)
13 | COc1ccc(S(=O)(=O)N2CCCN(CCC(=O)Nc3cccc(C(F)(F)F)c3)CC2)cc1 | inactive
14 | COc1ccccc1N1CCN(c2nc(CNC(=O)c3sc(C)nc3C)nc3ccccc23)CC1 | inactive
15 | Cc1ccccc1C(=O)N/N=C1/SCC(=O)N1Cc1ccc2c(c1)OCO2 | inactive
16 | CN1/C(=C\C(=O)c2ccco2)C(C)(C)c2ccccc21 | inactive
17 | C=CC[C@@H](CC(=O)OC(C)(C)C)C(=O)OC[C@@H]1CCCN1C(=O)[C@@H](CC=C)CC(=O)N[C@H](CO)Cc1ccccc1 | 14.1 µM (active)
18 | O=C1NC(=O)N(c2ccc3c(c2)OCO3)C(=O)/C1=C/c1ccsc1 | inactive
19 | O=C(Nc1sc2c(c1C(=O)Nc1ccc(Cl)cc1)CCCC2)c1cccs1 | inactive
20 | Cc1ccc(CC2CC(=O)N(Cc3ccco3)C2=O)cc1 (stereo not drawn) | inactive
21 | COc1ccc(C(=O)Nc2ccc(C)cn2)c(OC)c1 | inactive

Row | SMILES | Potency
22 | O=C(NC(=S)Nc1ccc2c(c1)OCO2)c1ccc(Cl)cc1 | inactive
23 | COc1ccc(-c2noc(CCCOc3ccccc3)n2)cc1OC | inactive
24 | Cc1ccc(-c2noc(CCC(=O)NCCN3CCc4ccccc4C3)n2)cc1 | inactive
25 | Cc1cc(Br)cc(C)c1OCC(=O)NNC(=O)c1cccs1 | inactive
26 | Cc1ccc(/C=C2/C(=N)N3N=C(CC(=O)N4CCCC4)SC3=NC2=O)o1 | inactive
27 | Cc1ccc(C(=O)Cn2c(=N)n(N)c3ccccc32)cc1 | inactive
28 | CCn1nc(-c2ccccc2)c2nc3ccccc3nc21 | inactive
29 | Cc1ccc2c(c1)N(C(=O)Nc1cccc3c1CCCC3)CCO2 | inactive
30 | Cc1ccc2c(CC(=O)N3CCN(S(=O)(=O)c4cccs4)CC3)coc2c1 | inactive
31 | COc1cccc(-n2c(/C=C\c3ccc(Cl)cc3)nc3ccccc3c2=O)c1 | inactive
32 | O=C(CCCCn1c(=O)c2ccccc2n(CC(=O)Nc2cccc(F)c2)c1=O)NCc1ccccc1Cl | inactive
33 | NS(=O)(=O)c1ccc(Nc2nc(-c3ccc(O)cc3O)cs2)cc1 | inactive
34 | Cn1c2ccccc2c(=O)c2ccc(C#CC3(O)CCCCC3)cc21 | 17.8 µM (active)
35 | CCOC(=O)c1sc2ccc(S(=O)(=O)N3CCCCC3)cc2c1N | 17.8 µM (active)
36 | CCCC(=O)N1CCN(c2nc(CC(C)C)c3c(c2C#N)CCC3)CC1 | inactive
37 | O=C(c1ccco1)N1CCN(c2ncnc3c(-c4ccc(Cl)cc4)nsc23)CC1 | inactive
38 | CN(C)c1ccc(N=Nc2ccc3ncccc3c2)cc1 | 20 µM (active)
39 | COc1ccc(Nc2nc(N)nc(CN3CCN(c4ccccn4)CC3)n2)cc1 | inactive
40 | CCOc1ccc(/C=C2\CCc3ccccc3C2=O)cc1 | 20 µM (active)
41 | CCN(CC)CCN(C(=O)c1ccc2c(c1)CCCC2)c1nc2ccc(C)cc2s1 | inactive
42 | Cc1ccc(NC(=O)COC(=O)C2CC2C)c(S(=O)(=O)N2CCCCC2)c1 (stereo not drawn) | inactive

Row | SMILES | Potency
43 | O=C(Nc1ccc2ccccc2c1)c1ccccc1O | 14.1 µM (active)
44 | CCOc1ccc(S(=O)(=O)N2CCN(C(=O)c3cc(C4CC4)nn3-c3ccccc3)CC2)cc1 | inactive
45 | CN(CCOc1ccc(Cl)cc1)CC(=O)Nc1ccc(OC(F)(F)F)cc1 | inactive
46 | Cc1ccc(C(=O)OCC(=O)Nc2ccc(C)c(S(=O)(=O)N3CCCCC3)c2)c(O)c1 | inactive
47 | COc1ccccc1N1CCN(Cc2cc(=O)oc3cc(C)ccc23)CC1 | inactive
48 | Cc1cc(C)cc(NC(=S)N2CCN(C(=O)c3ccco3)CC2)c1 | inactive
49 | CCCC(=O)Nc1cccc(NC(=O)c2cccc([N+](=O)[O-])c2C)c1 | inactive
50 | Cc1cc(S(=O)(=O)N2CCN(c3ccccc3F)CC2)ccc1-n1cnnn1 | inactive
51 | COc1cc(CNCc2ccccn2)ccc1OCc1ccccc1Cl | inactive
52 | O=C(Nc1ccc2c(c1)OCCO2)c1cccc2nc3ccccc3nc12 | inactive
53 | COc1ccc(/C=C2\CN(Cc3ccccc3)C/C(=C\c3ccc(OC)cc3)C2=O)cc1 | inactive
54 | CN(CC(=O)Nc1ccc(Cl)cc1)CC(=O)Nc1sc2c(c1C(N)=O)CCC2 | inactive
55 | Cc1ccc(C(=O)COC(=O)c2cc(Cl)ccc2O)cc1[N+](=O)[O-] | inactive
56 | Cc1cccc(NC(=O)/C(C#N)=C\c2ccc(C(=O)O)cc2)c1 | inactive
57 | CCOc1ncccc1C(=O)Nc1cc(S(=O)(=O)N(CC)CC)ccc1N1CCOCC1 | inactive
58 | CC1Cc2nc(SCC(=O)N3CCN(c4ccccc4)CC3)n(C)c(=O)c2S1 (stereo not drawn) | inactive
59 | Cc1cc(C)n2nc(C)c(-c3ccc(Cl)cc3)c2n1 | inactive
60 | c1ccc(C(=NNc2nc3ccccc3s2)c2ccccn2)cc1 | inactive
61 | O=C(Nc1ccc(N2CCOCC2)cc1)c1cnccn1 | 12.6 µM (active)
62 | C[C@H](CO)N1C[C@H](C)[C@@H](CN(C)C(=O)NC2CCCCC2)Oc2c(NS(=O)(=O)c3cccs3)cccc2C1=O | inactive
63 | COc1ccc2[nH]cc(CCNc3ccnc(-c4cccnc4)n3)c2c1 | inactive
